# Reference: PubChem BioAssay AID1345083 (National Center for Advancing Translational Sciences (NCATS), 2018)
# Hit rate of the full screen: of about 94,000 compounds, about 6,200 (6.6%) were called active. Roughly 31% stayed inconclusive and do not appear here. For the sample, actives were picked, then their nearest neighbours and some compounds at random. Unmarked numbers belong to inactive results. The call rests on the fitted dose curve; in most records, active means well fitted inhibition curve with a large enough effect; inconclusive means small, poorly fitted or top-dose-only effect; inactive means flat fitted curve, though single readings scatter.
# Experiment: Cytotoxic Profiling in HEK 293 Cell Line of Diverse Libraries Using Quantitative High-Throughput Screening; further: nearly all actives have a fitted effect of over 60% in size
# Conditions: HEK 293 viability, ATP luminescence (CellTiter-Glo), 48-72 h; series mostly up to 115 µM; activity change, negative = cytotoxicity: at the top concentration
# Procedure, shortened: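 Read-out: CellTiter-Glo ATP luminescence. Cells: HEK 293, 250 cells/well. Exposure: 48 or 72 hr, 37 degree Celsius.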
# On the % scale 0 is the no-effect control and ±100 the full control effect; potency means the concentration at half of the fitted maximal effect.
Structure (SMILES),"activity change, negative = cytotoxicity",Potency,outcome
O=S(=O)(c1ccccc1)N1CCN(c2ccnc3ccnn23)CC1,-19.4%,–,–
CNC(=O)[C@@H]1CN(C(=O)Cn2c(=O)oc3ccccc32)C[C@H]1c1n[nH]c(C)n1,3.76%,–,–
O=C(Nc1ccccc1F)N1CCc2nnc(C3CC3)n2CC1,-8.81%,–,–
O=C1CC2(CCN(C(=O)c3ccccc3)C2)Nc2ccccc2N1 (configuration not stated),-16%,–,–
O=C(c1ccc(-n2cnnc2)cc1)N1CCC2(CCCO2)CC1,-27.5%,–,–
CN(C)CC1(O)CCC2(CCN(C(=O)c3ccc4ccccc4n3)CC2)CC1,-3.02%,–,–
O=C1CCN(Cc2ccc(C(F)(F)F)cc2)CCCOCCN1,-16.5%,–,–
COc1cccc(CC(=O)N2CCC(N3C(=O)CCC3C(=O)NCc3ccccc3)CC2)c1 (configuration not stated),-19.9%,–,–
Fc1ccc(Cc2nc3nccc(-c4cc5ccccc5o4)n3n2)cc1,–,inactive,–
Cc1noc(C)c1S(=O)(=O)N1CCCN(c2nc3ncccc3o2)CC1,0.408%,–,–
Cn1c(=O)[nH]cc(CC(=O)N2CCn3nc(Cc4ccccc4)cc3C2)c1=O,-15.7%,–,–
O=C(c1ccc(Cl)cc1)N1CCN(CCn2nc3n(c2=O)CCCC3)CC1,-9.57%,–,–
Cc1cccc(-c2noc([C@@H]3Cc4nc[nH]c4CN3C(=O)Nc3ccccc3)n2)c1,-25.2% [at 172 µM],–,–
CCOC(=O)C1(Cc2ccccc2F)CCCN(C(=O)CN2CCOC2=O)C1 (configuration not stated),-14.2%,–,–
CC(C)S(=O)(=O)N1CCC(OCc2noc(C3CCCO3)n2)CC1 (configuration not stated),0.452%,–,–
O=C(c1cn2cc(-c3cccnc3)sc2n1)N1CCCCC1,-5.61%,–,–
CCn1c(C2CCCNC2)nn(Cc2ccc(C(=O)NC)o2)c1=O (configuration not stated),–,–,inactive
C#CCNC(=O)C[C@@H]1O[C@H](CNC(C)=O)[C@@H](O)[C@H]1O,–,–,inactive [at 230 µM]
Cc1nc(N2CCC(NCCNc3ccncc3C)CC2)c2ccsc2n1,–,35.5 µM (active),–
COc1ccccc1Nc1ccnc(N2CCC(C(=O)NCc3cccc(Cl)c3)CC2)n1,–,39.8 µM (active),–
Cn1ncc2c(C(=O)NCc3ccccc3)cc(-c3ccc(C(F)(F)F)cc3)nc21,–,79.4 µM (active),–
O=C(NCCn1cccc1-c1nc(-c2ccc3c(c2)OCO3)no1)c1cccc(F)c1,-25.2%,–,–
COc1cccc(CC(=O)N[C@@H]2C[C@H](Cn3cc(C4CC4)nn3)[C@@H](O)[C@H]2O)c1,–,–,inactive [at 172 µM]
COc1ccccc1NC(=O)C1c2ccccc2C(=O)N(CC(C)C)C12CCCC2 (configuration not stated),–,70.8 µM (active),–
Cc1cc(C)n(Cc2cc(C(=O)N3CCSCC3)n[nH]2)n1,–,–,inactive

Structure (SMILES),"activity change, negative = cytotoxicity",Potency,outcome
NS(=O)(=O)c1ccc(F)c(C(=O)N[C@@H]2c3ccccc3C[C@@H]2O)c1,-0.467%,–,–
COCCNC(=O)[C@@H]1C[C@H](Oc2ccccc2)CN1C(=O)c1ccccn1,-0.692%,–,–
CCN(CC)CC(=O)N1CCC(Oc2ccccc2C)(C(=O)O)CC1,-17.2%,–,–
CC(=O)N1CCC(c2nnc3n2C(C(=O)NCCCc2ccccc2)CC3)CC1 (configuration not stated),-5.15%,–,–
O=C(NC[C@H]1O[C@@H](CO)[C@@H](O)[C@H]1N1CCOCC1)c1ccco1,-4.16% [at 172 µM],–,–
O=C(NC1CC1)[C@@H]1C[C@H](Oc2ccccc2)CN1C(=O)CN1CCCCCC1,-5%,–,–
CN1C[C@@H](NC(=O)COc2ccccc2)C[C@H]1c1nc(-c2ccc3c(c2)OCO3)no1,–,100 µM (active),–
CC(=O)N1CCC(C(=O)NCC2CCN(c3cc(-c4ccc(C)cc4)[nH]n3)CC2)CC1,-16.8%,–,–
COC(=O)[C@@H]1C[C@@H](NC(=O)c2ccc(-c3nnn(C)n3)cc2)CN1C,–,–,inactive
Cc1nc(N2CCC(C(=O)NCc3ccc(C(C)C)cc3)CC2)cc(C(F)(F)F)n1,–,31.6 µM (active),–
COCCOCC(=O)N1CCC2(CC1)c1[nH]c3ccc(OC)cc3c1CCN2C,-9.77%,–,–
O=c1n(CCN2CCN([S+](=O)([O-])c3ccccc3)CC2)nc2n1CCCC2,-11.1%,–,–
CC1CCC2(CC1)NC(=O)N(CC(=O)NCc1ccco1)C2=O (configuration not stated),4.68%,–,–
COCCOc1ncccc1-c1noc([C@@H]2CCCN2CC(C)(C)C)n1,–,63.1 µM (active),–
COC(=O)c1cccc2nc([C@H]3CCN(Cc4ccccc4)C3)oc12,–,79.4 µM (active),–
O=C(NC1CC1)c1ccc(CC2CCN(C(=O)c3ccccn3)CC2)cc1,-25.9%,–,–
Cn1cccc1C(=O)N[C@H]1C[C@@H](C(=O)O)N(C(=O)CSCC(=O)N2C[C@@H](NC(=O)c3cccn3C)C[C@H]2C(=O)O)C1,-0.641%,–,–
CCNC(=O)O[C@@H]1CO[C@H]2[C@@H]1OC[C@@H]2NC(=O)c1cccc(C(=O)OC)c1,-4.88% [at 172 µM],–,–
CC(C)CN1CCN(C2CCOC3(CCN(S(=O)(=O)c4cccs4)CC3)C2)CC1 (configuration not stated),-11.3%,–,–
CCc1noc(-c2cccn3c(CNC(=O)c4cccc(Cl)c4)nnc23)n1,-11.2%,–,–
Cc1ccc(CCN2CCCCC23Cc2ccccc2CN(C(=O)CCCC(=O)O)C3)cc1 (configuration not stated),3.09%,–,–
COc1ccc(F)cc1-c1ncc2c(n1)OCCN(CC1CC1)C2=O,-11.4% [at 172 µM],–,–
Cc1c(C(=O)N2CCn3nc(CO)cc3C2)cnc2cc(=O)[nH]n12,-28.9%,–,–
O=C(N[C@@H]1CN(c2ncccn2)C[C@H]1CO)c1ccco1,-4.45%,–,–
CC(=O)N1CCN(c2cc(-c3noc([C@@H]4CCCN4C4CCC4)n3)ccn2)CC1,–,–,inactive

Structure (SMILES),"activity change, negative = cytotoxicity",Potency,outcome
Cc1ccc(C(=O)NC2CCN(c3cc(-c4cccs4)[nH]n3)C2)cc1 (configuration not stated),-25.9%,–,–
COc1cccc(-c2ccc(CN3CCCC3C(=O)NC3CCCCC3)cc2)c1 (configuration not stated),–,44.7 µM (active),–
C=CCNC(=O)C[C@@H]1CCN(C(=O)c2cccnc2)C[C@@H]1CC,0.585% [at 172 µM],–,–
O=C(C1CC=CC1)N1CCC2(CC1)NCCc1c2[nH]c2ccccc12,–,39.8 µM (active),–
COc1cccc(CN2CCN(c3ncccc3Cl)CC2CCO)c1 (configuration not stated),-18.9%,–,–
CNC(=O)[C@@H]1CN(C(=O)c2ccc(F)c(Cl)c2)C[C@H]1CO,-13.9%,–,–
COCCN1C(=O)c2ccccc2C(C(=O)NC2CC2)C12CCCCC2 (configuration not stated),-7.97%,–,–
Cn1ncc2c(C(=O)NCc3ccc(F)cc3)cc(-c3cccc(C(F)(F)F)c3)nc21,-13.2%,–,–
COC(=O)[C@H](Cc1ccc(OC)cc1)NC(=O)[C@H]1CN(C(=O)c2cccnc2)CCN1C(=O)NC1CCCCC1,-0.0528%,–,–
CCOc1ccc(CN2CCN(CC(N)=O)CC2CCO)cc1 (configuration not stated),-4.27%,–,–
COC1C(=O)N(c2cccc(F)c2)C12CCN(C(=O)C1(c3ccccc3)CC1)CC2 (configuration not stated),–,44.7 µM (active),–
COc1cccc(C(=O)N2C(C(=O)NC3CC3)COC23CCN(C(=O)c2ccc(F)cc2)CC3)c1 (configuration not stated),-9.44%,–,–
CCc1cccc(NC(=O)Cn2c(=O)c(-c3noc(CC)n3)c3n(c2=O)CCCC3)c1,1.18%,–,–
CC(=O)N1CCC([C@@H]2CN(Cc3cc(F)c(F)cc3F)C[C@H]2CO)CC1,-4.04%,–,–
COc1ccc2[nH]c3c(c2c1)CCNC31CCN(C(=O)Cn2ccnc2)CC1,-3.22%,–,–
COc1ccccc1CN1C(=O)COC[C@@H]1[C@H](O)c1ccc(NC(=O)c2ccc(C#N)cc2)cc1,–,39.8 µM (active),–
CC(C)c1noc(-c2cn(C3CCN(C(=O)c4ccc(N(C)C)cc4)C3)nn2)n1 (configuration not stated),–,31.6 µM (active),–
O=C(Cn1nc(-c2ccco2)ccc1=O)NC1CCCc2c1[nH]c1c(Cl)cccc21 (configuration not stated),1.59%,–,–
CC(=O)N[C@@H]1CN(Cc2cn[nH]c2-c2ccc(F)cc2)C[C@H]1CO,-18.7%,–,–
O=C(Nc1ccc(F)cc1)c1cn2cc(-c3ccc(C(F)(F)F)cc3)sc2n1,-0.955%,–,–
Cc1ccc(C(=O)N2CCC(C(=O)N3CCC(N4CCOCC4=O)CC3)CC2)cc1,–,–,inactive
CCOC(=O)c1cn(C2CN(S(=O)(=O)c3cccc(F)c3)C2)nn1,-18.3%,–,–
O=C(c1ccccc1)N1Cc2ccccc2CC2(CCCN2CC2CCNC2)C1 (configuration not stated),–,79.4 µM (active),–
Cc1nc(CCNS(=O)(=O)Cc2cccc(Cl)c2)no1,3.75%,–,–
COCCOC1CN(C2CCN(C(=O)C3CCOCC3)CC2)C12CCCCC2 (configuration not stated),0.932%,–,–

Structure (SMILES),"activity change, negative = cytotoxicity",Potency,outcome
Cc1cn2nc(C(=O)NCc3cccs3)cc2c(N2CCCC2)n1,4.06%,–,–
O=C(c1cccnc1)N1CCC(Nc2cccnc2)C1 (configuration not stated),3.04%,–,–
O=C(NC1CCCN(c2cc(-c3ccc(F)cc3)[nH]n2)C1)c1ccc(Br)cc1 (configuration not stated),–,39.8 µM (active),–
CC1(C(=O)NCc2ccc3c(c2)OCO3)CCc2cnc(NCc3ccccc3)nc21 (configuration not stated),–,70.8 µM (active),–
CC1=C[C@@H](CNC2CCN(C)CC2)[C@H](C(C)C)C[C@H]1Cc1nc2ccccc2[nH]1,–,28.2 µM (active),–
O=C(NCc1ccc2c(c1)OCO2)C1CCCN(Cc2cccc(-c3cccs3)c2)C1 (configuration not stated),–,28.2 µM (active),–
CN1CCN(C(=O)C(C)(C)Oc2nn(Cc3cccc(Cl)c3)c3ccccc23)CC1,–,70.8 µM (active),–
COc1ccccc1-c1cc(C(=O)NCc2cnn(C)c2)c2c(c1)N(C)CCO2,–,–,inactive
Cc1cc(C)n(CCC(=O)N[C@@H]2CN(S(C)(=O)=O)C[C@H]2CN(C)C)n1,-9.17%,–,–
Cc1ccccc1CN1CCc2ncc(C(=O)NCCOc3ccccc3)n2CC1,–,79.4 µM (active),–
COc1ccc(S(=O)(=O)N2[C@@H]3CC[C@H]2CC(NC(=O)c2ccncc2)C3)cc1 (some centres not stated),-14.8%,–,–
COCCNC(=O)c1ccc2nnc(-c3cccc(C(F)(F)F)c3)n2c1,0.3%,–,–
CC(=O)c1ccc(NC(=O)O[C@@H]2CO[C@H]3[C@@H]2OC[C@@H]3Nc2nccc(-c3ccco3)n2)cc1,–,22.4 µM (active),–
CC(C(=O)NC1CCCCC1)[C@@H]1CC[C@@]2(C)CC[C@H](N[S+](C)(=O)[O-])[C@@H](C)[C@@H]2[C@H]1O (some centres not stated),-20.7% [at 172 µM],–,–
O=C(NC1CCN(C(=O)N2CC3CC(C2)[C@H]2CCCC(=O)N2C3)CC1)c1ccsc1 (some centres not stated),6.66%,–,–
CCC(C)NC(=O)C1(c2ccc(NS(C)(=O)=O)cc2)CCCCC1 (configuration not stated),-8.9%,–,–
CCN(CC)c1ncccc1CNC(=O)Nc1ccc2c(c1)OCO2,-14.6%,–,–
CC(C)CC(=O)N1CCC(Oc2ccccc2-c2nc(C3CCOCC3)no2)C1 (configuration not stated),-37.7%,–,–
Cc1nn(CCC#N)c(C)c1[C@@H]1C=C[C@@H](NS(=O)(=O)c2ccccc2)C1,-9.74% [at 172 µM],–,–
c1cncc(-c2cnc([C@@H]3COCCN3Cc3cnc4ccccc4c3)[nH]2)c1,1.13% [at 172 µM],–,–
CN1CCN(C(=O)c2ccc3c(c2)OCCO3)CC1=O,3.69%,–,–
CN1C[C@@H](NC(=O)CC(C)(C)C)C[C@H]1c1nc(Cc2ccccc2)no1,-26.1% [at 172 µM],–,–
